Screens as filed in PubChem BioAssay.
Cardio protect – modulators protecting cardiomyocytes from myocardial damage; H9c2 cardiomyocytes, H2O2 injury protection, ATPLite, 2 h; protection from H2O2 cell death, % at 20 µM; hit rate 0.63% among 360,000;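 active means compounds giving at least 50% protection of heart cells from peroxide-induced death in the single-dose screen, raw or plate-pattern-corrected value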;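 further: 0% = DMSO wells with peroxide and 100% = DMSO wells without peroxide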
CRFR2-BP antag – blocks CRF-induced signaling of the CRF-BP/CRF-R2 complex; HEK293 CRF-R2/CRF-BP, CRF-induced calcium fluorescence; hit rate 0.59% among 350,000; inhibition, % at 11.8 µM;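 active means inhibition of the ligand-induced calcium signal above about 50% at the single tested concentration, limit read from the data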
aDG glyco act – increases alpha dystroglycan glycosylation | Pro5-aDG cells, alpha-DG glycosylation AlphaScreen (IIH6); 0% Pro5, 100% B10-LARGE cell signal | AID 624168 | activation, % at 10 µM | hit rate 0.22% among 360,000;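 active means activation of at least 8% versus controls, or a plate z-score of at least 8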;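 further: Pro5 are CHO cells carrying HIG-tagged alpha-DG that lacks glycosylation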
PfG6PD inh – PfG6PD (Plasmodium falciparum) enzyme inhibition | PfGluPho enzyme, NADPH resazurin-diaphorase fluorescence | inhibition, % at 20 µM | hit rate 0.78% among 350,000;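 active means inhibition reaching at least a set limit at 20 µM in the primary screen, cut at about 59% in these data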;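 further: 0% = DMSO wells with substrate and 100% = DMSO wells lacking glucose-6-phosphate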
FAS-TE inh – blocks the thioesterase domain of human fatty acid synthase. P49327. inhibition, % at 15 µM. recombinant FAS-TE, OMFH fluorogenic substrate, fluorescence endpoint. AID 602261. hit rate 0.67% among 360,000;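 active means compounds whose normalised, plate-corrected inhibition of enzyme fluorescence in the single-dose primary screen is 50% or more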;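 further: 0% = DMSO with enzyme and 100% = substrate without enzyme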
CRFR2-BP ag – agonists of human CRF-binding protein/CRF-R2 receptor complex; HEK293 CRF-R2/CRF-BP, calcium dye fluorescence (FLIPR); percent of saturating CRF peptide response; activation, % at 13.2 µM; hit rate 0.46% among 350,000; AID 588473;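 active means activation of at least 50%, plus an integration ratio under a set limit after plate pattern correction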;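 further: plate controls were neutral control wells without compound for no effect and CRF at EC100 for full effect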
Active calls of the source: *; . = no result given. A selection: hits, their analogues and other compounds. The true share with any hit is near 3.2%.

SMILES | Cardio protect | CRFR2-BP antag | aDG glyco act | PfG6PD inh | FAS-TE inh | CRFR2-BP ag
Cc1cc(C)n(Cc2cccc(C(=O)N/N=C/c3ccncc3)c2)n1 | 8 | 2 | 0 | -7 | -3 | 1
Cc1ccc(-c2oc3ccccc3c(=O)c2O)cc1 | 74* | -34 | 0 | -22 | -6 | 36
COc1cc2c(cc1OC)C(C(=O)NCc1cccnc1)C(c1cccnc1)N(C)C2=O (stereo unspecified) | 3 | 1 | 0 | -5 | 1 | 0
CC1CCN(Cc2nnnn2CCCC(=O)NCCc2cnn(C)c2)CC1 | 1 | -15 | 0 | 8 | -9 | 1
COc1ccc2sc(-c3ccc(S(C)(=O)=O)cc3)c(C(=O)NCCc3c[nH]c4ccccc34)c2c1 | 27 | 63* | 0 | 13 | 41 | -1
COc1cc(NC(=O)c2ccco2)c(OC)cc1NC(=O)c1cc(OC)c(OC)c(OC)c1 | 74* | 2 | 0 | 20 | -4 | -1
COc1ccc(Cc2nc(-c3ccc(Br)cc3)no2)cc1 | -20 | 5 | 0 | 4 | 37 | 0
COc1ccc(CNS(=O)(=O)NCc2ccccc2)cc1OC | -4 | -285 | 1 | 1 | -3 | 274*
N#C/C(=C\c1ccc(N2CCOCC2)o1)c1nc2ccccc2[nH]1 | -20 | -62 | 0 | 38 | -175 | 95*
O=C1NC(=O)C2(CCCC2c2ccccc2)N1 (stereo unspecified) | 0 | -6 | 0 | -5 | -7 | -2
Cc1ccc(S(=O)(=O)N2[C@@H](c3ccc(Br)cc3)C(C(=O)O)=CC[C@H]2c2cccc(C)c2)cc1 | -2 | 86* | 0 | -15 | 15 | -2
CCn1c(=O)n(CC)c2cc(NC(=O)C(C)c3ccccc3)c(Br)cc21 (stereo unspecified) | -1 | -9 | 0 | -6 | 0 | 0
O=[N+]([O-])c1ccc(C2=NN(c3ccccc3)C(c3ccco3)C2)cc1 (stereo unspecified) | -6 | -92 | 0 | 29 | 9 | 105*
O=C(COC(=O)COc1ccc(Cl)cc1Cl)NC1CCS(=O)(=O)C1 (stereo unspecified) | -3 | 12 | 0 | 0 | -4 | 0
COc1cc(-c2noc(C)c2C(=O)NCCCN2CCOCC2)cc(OC)c1OC | -2 | -2 | 0 | 0 | -14 | 0
CN(C)c1ccc(/C=C(\C#N)C(=O)Nc2nc3c(s2)CCN(Cc2ccccc2)C3)cc1 | -12 | -459 | 0 | 2 | -172 | 345*
O=C1c2cccc3c(N4CCCCC4)ccc(c23)C(=O)N1c1cccc(O)c1 | -16 | -132 | 1 | -1 | -78 | 161*
CC1CN(S(=O)(=O)c2ccc(C(=O)Nc3nnc(-c4ccc5c(c4)CCCC5)o3)cc2)CC(C)O1 (stereo unspecified) | 62* | -15 | 0 | -56 | 4 | 10
Cc1ccccc1C(=O)Oc1cccc(Nc2ncnc3ccccc23)c1 | -23 | 7 | 6.3* | 17 | 13 | 3
C/C(=N\NC(=O)c1ccc(NS(=O)(=O)c2cccs2)cc1)c1ccccc1 | 8 | 58* | 0 | -25 | -10 | -1
O=c1c(N2CCOCC2)coc2ccccc12 | -2 | -6 | 0 | -19 | -13 | -1
CCOC(=O)c1c(-c2ccccc2)nnn1-c1nc(OCC)nc(N2CCCCC2)n1 | 70* | 5 | 0 | -14 | 22 | 0
CCCN1C(=O)/C(=C/C=C2\N(CC)c3ccccc3C2(C)C)SC1=S | -5 | -212 | 0 | 7 | -157 | 169*
Cc1ccc(-n2nc3c(=O)n(CC(=O)NCc4cccs4)nc(C)c3c2C)cc1 | -3 | 64* | 2 | 2 | -6 | -1
O=CNc1cc(-c2ccsc2)cn2c(-c3ccccc3)cnc12 | -15 | . | 0 | . | 13 | .
SMILES | Cardio protect | CRFR2-BP antag | aDG glyco act | PfG6PD inh | FAS-TE inh | CRFR2-BP ag
c1ccc(-c2nc3nonc3nc2-c2ccccc2)cc1 | -14 | 54* | 4 | 4 | 21 | -1
CSc1ncc(F)c(N(CCO)CCO)n1 | 8 | -29 | 0 | -15 | -6 | 2
CN(c1ccccc1)c1ccc(/C=C/[N+](=O)[O-])cc1 | -19 | -162 | -1 | 46 | -13 | 75*
CC(N=C1NS(=O)(=O)c2ccccc21)C(=O)N1CCc2ccccc2C1 (stereo unspecified) | 6 | 106* | 0 | -10 | 0 | 1
COc1ccc(C(C)=O)cc1CSc1nncn1C | -2 | -10 | 0 | 9 | -4 | -1
Nc1nc(Cl)cc(N2CCCC2)n1 | 2 | 27 | 0 | 3 | -5 | 17
CSc1ccc(CN2CCC(C(=O)NCc3ccc(C)cc3)CC2)cc1 | -7 | -2 | 2 | -15 | -1 | 0
O=C(NCC1CCCO1)c1cc2ccccc2o1 (stereo unspecified) | 8 | -3 | 4 | -3 | -7 | 2
CC(=O)Nc1ccc(S(=O)(=O)Nc2cccc3cccnc23)cc1 | -5 | -13 | 0 | -7 | -4 | -2
CCN(CC)S(=O)(=O)c1cccc(C(=O)N/N=C/c2ccccn2)c1 | 51* | 2 | 0 | 5 | -2 | 2
COc1ccc(N=C2NC(=O)S/C2=C\c2ccc(N(C)C)cc2)cc1 | -8 | -155 | 0 | -5 | -36 | 98*
Cc1nc(N)sc1-c1csc(Nc2cccc(C(=O)O)c2)n1 | 12 | 6 | 0 | 47 | -2 | 0
CCOC(=O)C1=C(C(F)(F)F)Nc2ncnn2C1c1ccc(OC)c(OC)c1OC (stereo unspecified) | 3 | 15 | 0 | -15 | -5 | 2
C[C@H](NC(=O)C1CCN(C(=O)[C@@H]2CCCN2C(=O)OC(C)(C)C)CC1)C(=O)NCc1ccc(F)cc1 | 8 | . | 1 | . | 2 | .
Cc1ccc(Nc2nc(-c3c(C)nc4ccccn34)cs2)cc1 | -14 | 66* | 1 | 33 | 15 | -6
COc1ccccc1-c1cc(C(=O)NN)[nH]n1 | 4 | 57* | 0 | 1 | -6 | -1
COc1ccc(-c2cnc3c(NC(C)=O)cc(-c4ccc(S(C)(=O)=O)cc4)cn23)cc1OC | 20 | . | 1 | . | 3 | .
COc1cc(/C=C/C(=O)OCC(=O)NCCc2ccc(F)cc2)ccc1OC(F)F | -1 | 2 | 0 | -3 | 0 | -2
O=C1Nc2ccccc2/C1=N/N=C/c1ccc(-c2ccc([N+](=O)[O-])cc2)o1 | -14 | -3 | -1 | 6 | 5 | 3
O=C(Nc1ccccc1C(=O)Nc1ccccc1C(=O)O)c1ccccc1 | -8 | 53* | 0 | -16 | 6 | 0
COc1ccc2[nH]cc(C(=O)CN3CCCCC3)c2c1 | 1 | -15 | 0 | -22 | -10 | 59*
